According to PubChem BioAssay:
The source made the active and inactive calls.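 How the source made its calls, unless noted: active means inhibition at or above 50% at 10 µM; inactive means inhibition below 50%.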

Key:
[1] = inhibitors of TNFa-induced NFkB p65 translocation, primary screen, imaging, HUVEC, MLSMR starter and 10KST1 sets (AID 438;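 active means inhibition above 20% together with a positive visual image hit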;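 further: compound added about 3h40 before a 20 min TNFalpha stimulation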;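 on inhibition: signal is the nuclear over cytoplasmic p65 intensity ratio per well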); details: HUVEC TNFa-induced p65 nuclear translocation; cell count: measured here: nuclei count (cytotoxicity indicator), at 2.08 µM; inhibition: at 2 µM, stronger effect = higher value, 0% TNFa-plus-vehicle, 100% no-TNFa wells
[2] = reduction of polyQ htt aggregates in cells – imaging, exon1htt(103Q)mCFP cells, high-content imaging, primary screen (AID 483;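 active means visual image review flags a hit and inhibition of aggregation exceeds 20%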;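 further: compound exposure lasted 3 days before fixation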;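 on nuclei count: percent of the per-plate median nuclei count of sample wells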); details: exon1htt(103Q)mCFP cell line, aggregate imaging, at 2 µM; inhibition of aggregation: stronger effect = higher value; nuclei count: measured here: cell count, toxicity
[3] = endothelial E-selectin expression blockers – imaging, HUVEC, immunofluorescence, MLSMR starter and 10KST1 sets, primary screen (AID 487;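 active means visually confirmed hit in the image check and inhibition above 20%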;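 on inhibition: signal is fraction of cell area covered by stained E-selectin grains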;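 on nuclei count: 100% = median nuclei count of all wells on the same plate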); details: HUVEC TNFalpha-induced E-selectin immunofluorescence imaging, at 2 µM; inhibition: stronger effect = higher value; nuclei count: measured here: cell number, toxicity
[4] = target: Voltage-gated potassium channel subunit beta-2 (Rattus norvegicus) (UniProt P62483); experiment: inhibitors of rat Kvbeta2 reductase activity – biochemical, NADPH fluorescence, primary screen (AID 622;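 active means fluorescence slope higher than the sample average by over 3 SD, cut at about -0.22 in these data, passing the limit was not always enough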;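 further: slope of raw intensity against log time taken from 70 to 1610 s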); details: recombinant KvBeta, 4-cyanobenzaldehyde reduction, at 10 µM, stronger effect = higher value
[5] = target: Voltage-gated potassium channel subunit beta-2 (Rattus norvegicus) (UniProt P62483); experiment: enhancers of rat Kvbeta2 NADPH turnover – biochemical, NADPH fluorescence, primary screen (AID 623;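 active means NADPH fluorescence slope more negative than the mean of all samples by about 3 SD, 99.7% confidence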;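 further: fluorescence intensity change per second fitted from 20 to 320 s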); details: Recombinant KvBeta, NADPH fluorescence decrease slope, 10 min; at 10 µM; stronger effect = lower value
[6] = target: Alpha-2C adrenergic receptor (Homo sapiens) (UniProt P18825); experiment: compounds altering alpha2C-coupled GIRK flux – cell-based, HEK293 alpha2C/GIRK1/2, thallium flux, primary screen (AID 624;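 active means fluorescence slope after compound addition differing from the mean of all screened samples at 99.7% confidence, in either direction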;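 further: slope of fluorescence ratio to pre-addition baseline per second over 15 to 24 s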); details: thallium flux BTC fluorescence, at 10 µM, actives lie on both sides
[7] = blockers of RIG-like receptor reporter activation – cell-based, Sendai virus stimulus, luciferase, 10K MLSCN set, TLR/RLR signaling modifier project, primary screen (AID 602276); details: HEK293 RL24 IRF3 luciferase reporter, at 10 µM, stronger effect = higher value;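 further: firefly luciferase from ISG56 promoter only with Renilla not read in this screen; 0% = Sendai virus plus DMSO and 100% = medium plus DMSO without virus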
[8] = TLR3 IRF3 reporter activation blockers – cell-based, poly I:C stimulus, luciferase, 10K MLSCN set, primary screen (AID 602277;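 active means inhibition of the reporter signal at or above 50%; inactive means inhibition below 50%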); details: HEK293-TLR3 RL24 IRF3 luciferase reporter, at 10 µM, stronger effect = higher value

Sequence of Alpha-2C adrenergic receptor (Homo sapiens) (P18825 whole entry, looked up): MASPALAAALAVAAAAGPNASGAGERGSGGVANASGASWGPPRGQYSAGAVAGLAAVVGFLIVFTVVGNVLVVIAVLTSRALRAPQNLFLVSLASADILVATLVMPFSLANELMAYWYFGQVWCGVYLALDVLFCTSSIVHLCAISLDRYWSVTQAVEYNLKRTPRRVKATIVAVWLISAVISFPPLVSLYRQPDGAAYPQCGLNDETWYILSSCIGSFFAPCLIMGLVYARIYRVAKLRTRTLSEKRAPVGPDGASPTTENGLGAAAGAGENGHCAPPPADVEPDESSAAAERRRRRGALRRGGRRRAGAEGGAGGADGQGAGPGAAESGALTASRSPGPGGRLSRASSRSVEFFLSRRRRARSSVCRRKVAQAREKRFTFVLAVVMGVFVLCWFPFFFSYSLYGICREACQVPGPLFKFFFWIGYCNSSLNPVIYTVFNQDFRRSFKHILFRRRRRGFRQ
Sequence of Voltage-gated potassium channel subunit beta-2 (Rattus norvegicus) (P62483 whole entry, looked up): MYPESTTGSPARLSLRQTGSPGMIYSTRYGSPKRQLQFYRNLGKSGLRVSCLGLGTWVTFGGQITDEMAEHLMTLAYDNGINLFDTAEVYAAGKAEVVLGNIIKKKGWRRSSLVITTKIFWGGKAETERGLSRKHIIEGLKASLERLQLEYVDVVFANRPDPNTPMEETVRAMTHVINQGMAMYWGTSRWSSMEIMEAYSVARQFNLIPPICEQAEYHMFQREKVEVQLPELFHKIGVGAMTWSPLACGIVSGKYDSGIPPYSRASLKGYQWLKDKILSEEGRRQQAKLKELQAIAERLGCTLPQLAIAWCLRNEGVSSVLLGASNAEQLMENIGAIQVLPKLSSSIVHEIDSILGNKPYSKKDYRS

| SMILES | cell count [1] | inhibition [1] | inhibition of aggregation [2] | nuclei count [2] [%] | inhibition [3] | nuclei count [3] [%] | fluorescence slope [4] | NADPH fluorescence slope [5] | slope [6] | inhibition [7] | inhibition [8] |
| --- | --- | --- | --- | --- | --- | --- | --- | --- | --- | --- | --- |
| Cc1cc(OCC(O)CN2CCN(CCO)CC2)ccc1C(C)C (stereo not drawn) | 428 | -0.5% (inactive) | 16.4% (inactive) | 94.9 | 24% (inactive) | 93.2 | -0.439 (inactive) | -3.1e-05 (inactive) | 0.00431 (inactive) | 9.34% (inactive) | 29.3% (inactive) |
| COc1nc(Oc2ccc(=O)n(C)n2)nc(N(C)C)n1 | 420 | 1% (inactive) | -5.2% (inactive) | 116 | -52.1% (inactive) | 110 | -0.357 (inactive) | -1.9e-05 (inactive) | 0.00579 (inactive) | 6.15% (inactive) | 12% (inactive) |
| CNc1ccc(C(O)(C(F)(F)F)C(F)(F)F)cc1C(O)(C(F)(F)F)C(F)(F)F | 667 | 3.3% (inactive) | -7.5% (inactive) | 103 | 3.3% (inactive) | 92.8 | -0.616 (inactive) | -4.4e-05 (inactive) | 0.00297 (inactive) | 12.6% (inactive) | 18.9% (inactive) |
| CCOC(=O)c1ccccc1NC(=O)c1c(O)c2ccccc2n(CC)c1=O | 649 | -12.8% (inactive) | -35.3% (inactive) | 101 | 20.2% (inactive) | 120 | -0.489 (inactive) | -0.000195 (inactive) | 0.00747 (inactive) | -2.85% (inactive) | 9.26% (inactive) |
| CC1CCCCC1NC(=O)Cn1ncc2ccccc21 (stereo not drawn) | 827 | -6.9% (inactive) | 10.9% (inactive) | 94 | -81.1% (inactive) | 123 | -0.555 (inactive) | -4.8e-05 (inactive) | 0.00699 (inactive) | 11.9% (inactive) | 34.8% (inactive) |
| O=c1[nH]c2cc3c(cc2cc1C(c1nnnn1C1CCCCC1)N1CCSCC1)OCCO3 (stereo not drawn) | 479 | 0% (inactive) | -12.4% (inactive) | 106 | -10% (inactive) | 96.7 | -0.313 (inactive) | -3.2e-05 (inactive) | 0.00532 (inactive) | -11.4% (inactive) | -7.01% (inactive) |
| COc1cc(Nc2cc(C)nc3ncnn23)cc(OC)c1OC | 649 | -6.3% (inactive) | -4.4% (inactive) | 109 | -23.8% (inactive) | 112 | -0.56 (inactive) | 1.9e-05 (inactive) | 0.0068 (inactive) | 1.55% (inactive) | 31.7% (inactive) |
| Cc1cc(C)c(NC(=O)CSc2nc3c(c(=O)n2C)SC(C)C3)c(C)c1 (stereo not drawn) | 700 | 2.9% (inactive) | -5.9% (inactive) | 102 | -22% (inactive) | 120 | -0.565 (inactive) | -3.2e-05 (inactive) | 0.00653 (inactive) | -19.3% (inactive) | -13.4% (inactive) |
| CCOc1ccc(-c2nc(S(=O)(=O)c3ccccc3)c(NCc3cccnc3)o2)cc1 | 621 | 0.6% (inactive) | -7.9% (inactive) | 105 | -59% (inactive) | 109 | -0.534 (inactive) | 3.2e-06 (inactive) | 0.00448 (inactive) | 0.887% (inactive) | -7.62% (inactive) |
| Cc1ccc(C2c3c(oc4ccccc4c3=O)C(=O)N2c2nnc(C(C)C)s2)o1 (stereo not drawn) | 622 | -13.1% (inactive) | -21.4% (inactive) | 90.4 | -37.8% (inactive) | 102 | -0.436 (inactive) | -5.6e-05 (inactive) | 0.00484 (inactive) | 9.17% (inactive) | 19.7% (inactive) |
| CCOc1ccc(OCC)c(NC(=O)CN2CCN(C(=O)c3ccco3)CC2)c1 | 554 | -19.4% (inactive) | -12.3% (inactive) | 122 | -77.5% (inactive) | 102 | -0.546 (inactive) | 1.9e-05 (inactive) | 0.00515 (inactive) | -15.6% (inactive) | -16.4% (inactive) |
| CCN(CC)S(=O)(=O)c1ccc(Cl)c(C(=O)OC)c1 | 456 | -5% (inactive) | 0.1% (inactive) | 87.5 | 8.3% (inactive) | 123 | -0.493 (inactive) | -2.2e-05 (inactive) | 0.00748 (inactive) | 20.5% (inactive) | 21.4% (inactive) |
| CC(C)(C)NC(=O)COC(=O)c1ccc(O)cc1 | 714 | -6.7% (inactive) | -18.1% (inactive) | 98.1 | 10% (inactive) | 101 | -0.625 (inactive) | 7.6e-06 (inactive) | 0.00738 (inactive) | -6.22% (inactive) | -8.12% (inactive) |
| COc1ccc(OC)c(C(=O)c2ccc(C(=O)O)cc2)c1 | 415 | 10.6% (inactive) | -5.3% (inactive) | 100 | -71.4% (inactive) | 110 | -0.508 (inactive) | -2.9e-05 (inactive) | 0.00489 (inactive) | 16.7% (inactive) | 18.4% (inactive) |
| CCOC(=O)c1c(N)nn(C(=O)C(C)C)c1-c1ccccc1 | 690 | -2.1% (inactive) | -5.4% (inactive) | 112 | 4.3% (inactive) | 109 | -0.529 (inactive) | -1.3e-05 (inactive) | 0.00581 (inactive) | -23.8% (inactive) | -5.01% (inactive) |
| COc1cc(CN2CCSCC2)cc(OC)c1OC | 642 | -1.9% (inactive) | 12.3% (inactive) | 60.4 | -13.9% (inactive) | 98.2 | -0.486 (inactive) | 2.1e-05 (inactive) | 0.00258 (inactive) | -4.06% (inactive) | 20% (inactive) |
| Cc1nn(-c2nc3ccccc3s2)c(C)c1Oc1ccccc1O | 591 | -9.8% (inactive) | -19.1% (inactive) | 107 | -154% (inactive) | 161 | -0.437 (inactive) | -2.9e-06 (inactive) | 0.00527 (inactive) | 2.14% (inactive) | -97.7% (inactive) |
| CCOC(=O)c1cc(-c2ccco2)nc2c1c(C)nn2CCC#N | 590 | -10.8% (inactive) | -3.4% (inactive) | 103 | -15.3% (inactive) | 146 | -0.214 (active) | 2.1e-05 (inactive) | 0.00625 (inactive) | -22.4% (inactive) | -3.59% (inactive) |
| O=C(c1ccco1)N1CCN(S(=O)(=O)c2ccc(C3CCCCC3)cc2)CC1 | 400 | 7.2% (inactive) | -1.8% (inactive) | 102 | -44.9% (inactive) | 109 | -0.501 (inactive) | -3.8e-05 (inactive) | 0.00443 (inactive) | -0.0986% (inactive) | -28.6% (inactive) |
| CC1(C)Cc2c(c(=S)nc(-c3ccccc3)n2CCO)CO1 | 278 | -0.5% (inactive) | 19% (inactive) | 109 | 41.7% (inactive) | 93.9 | -0.501 (inactive) | -5.3e-05 (inactive) | 0.006 (inactive) | 8.44% (inactive) | 23.5% (inactive) |
| CC1CCN(S(=O)(=O)c2ccc3[nH]c(=O)cc(C(=O)O)c3c2)CC1 | 323 | -20.8% (inactive) | 8.5% (inactive) | 129 | -20% (inactive) | 104 | -0.463 (inactive) | -0.000161 (inactive) | 0.00662 (inactive) | -2.34% (inactive) | 13% (inactive) |
| COc1ccccc1-n1c(SCC(=O)Nc2ccc3c(c2)OCO3)nc2c(c1=O)SCC2 | 324 | -4.6% (inactive) | -2.1% (inactive) | 94.7 | -54.1% (inactive) | 137 | -0.545 (inactive) | 4.8e-05 (inactive) | 0.00487 (inactive) | -5.47% (inactive) | 7.78% (inactive) |
| CC(=O)Nc1cccc(NC(=O)CSc2nn3c(=O)c(C)nnc3s2)c1 | 577 | 5.2% (inactive) | 9.9% (inactive) | 97.9 | -0.3% (inactive) | 95.8 | -0.454 (inactive) | -5.9e-05 (inactive) | 0.00534 (inactive) | 2.45% (inactive) | 20.4% (inactive) |
| COc1cccc(-c2nnc(SCC(=O)N3CCCc4ccccc43)o2)c1 | 642 | 3.6% (inactive) | -6.3% (inactive) | 100 | -56.4% (inactive) | 109 | -0.378 (inactive) | -5e-05 (inactive) | 0.00375 (inactive) | 5.85% (inactive) | 26.1% (inactive) |
| O=C(NC1CCCCC1)c1nc2c(nnn2Cc2ccccc2Cl)c(=O)[nH]1 | 584 | 8.8% (inactive) | 17.1% (inactive) | 85.3 | 7.2% (inactive) | 105 | -0.525 (inactive) | -2.9e-05 (inactive) | 0.0047 (inactive) | 3.13% (inactive) | 6.18% (inactive) |
| O=C1CC(c2ccsc2)c2cc3c(cc2N1)OCCO3 (stereo not drawn) | 623 | 0% (inactive) | -4.2% (inactive) | 87.6 | -78.5% (inactive) | 129 | -0.556 (inactive) | -2.5e-05 (inactive) | 0.0063 (inactive) | 1.12% (inactive) | 21.1% (inactive) |
| CN(C)S(=O)(=O)c1ccc(C(=O)N2CCCC2c2nc3ccccc3s2)cc1 (stereo not drawn) | 475 | -9.4% (inactive) | 4% (inactive) | 97.5 | -82.5% (inactive) | 102 | -0.524 (inactive) | 1.6e-05 (inactive) | 0.0053 (inactive) | -17.9% (inactive) | -7.19% (inactive) |
| CCC(=O)c1ccc(OC(=O)c2ccc(Br)o2)cc1 | 354 | 6.8% (inactive) | -19.7% (inactive) | 99.8 | -84.3% (inactive) | 112 | -0.605 (inactive) | -3e-05 (inactive) | 0.00383 (inactive) | 10.9% (inactive) | 9.67% (inactive) |
